Assay results taken from the supplement of paper PMC6555819.

How the values were obtained:
Assay in all cases: PBM binding z-score (relative to random genomic background probes); higher = stronger binding; sequences stand for … in GC…GCGATTGACAGCGTAGAATGAAGG
[1] = tested on: RARb homodimer (NR concentration 270 nM)
Procedure, shortened: (§1)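 Scanned fluorescence from custom Agilent 4×180K protein-binding microarrays was regression-normalized. Binding z-scores use random background probes as reference. Ligand-free nuclear receptor dimers were incubated on the arrays for 1 h and detected with antibodies against each partner (one per run).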

[2] = tested on: RARg:RXRa (NR concentration 270 nM, RXRa partner concentration 90 nM)
Procedure, shortened: as §1

[3] = tested on: RARg homodimer (NR concentration 270 nM)
Procedure, shortened: as §1

[4] = tested on: RXRa DBDmut IVT, anti-RXR (DBD mutation: RXRa K156A/R161A, NR concentration 90 nM)
Procedure, shortened: as §1

[5] = tested on: RXRa homodimer (NR concentration 180 nM)
Procedure, shortened: as §1

[6] = tested on: THRa:RXRa (NR concentration 90 nM, RXRa partner concentration 90 nM)
Procedure, shortened: as §1

[7] = tested on: THRa homodimer (NR concentration 90 nM)
Procedure, shortened: as §1

[8] = tested on: VDR homodimer (NR concentration 270 nM)
Procedure, shortened: as §1

Sequence	PBM binding z-score [1]	PBM binding z-score [2]	PBM binding z-score [3]	PBM binding z-score [4]	PBM binding z-score [5]	PBM binding z-score [6]	PBM binding z-score [7]	PBM binding z-score [8]
GGTGCTAGGTCAACTGATGGTCAGCTAAAGCTCG	3.76	5.3	5.75	1.28	2.7	2.99	1.07	0.446
ATATATAGGTTATCGGGTCATTCAGTTTGCGCAT	3.49	3.74	2.97	2.18	4.13	3.51	3.2	4.39
AGTCAAAGTTCACTAGGTCACGTAAGATTCAGCT	5.29	6.62	7.17	4.43	5.44	3.72	2.54	4.43
CGAACTAGGTCATAGACAGGACAGTGAATAGTAA	2.43	4.2	4.11	1.6	3.32	2.62	0.586	0.676
CGAACTAGGTCATCCAGGACACTGAATACATTGA	3.19	4.13	4.86	2.38	3.13	4.19	3	3.09
TCTGCTAGGTCAGCGATGGTCAGCTAATCTGCTA	2.71	2.89	3.88	0.156	1.25	2.4	-0.062	-0.739
CAAACTAGGTCAAATGTCAAAGTCGAGCCAACCA	3.4	5.2	5.17	2.58	5.14	3.36	0.944	1.05
TCATATAGGAAAATGCTAGGTGAAAGTCCGATCT	0.42	0.204	0.133	1.41	0.778	0.612	0.548	0.37
CAAACTAGGTCAAAGGTCAAAGTCGAGCCAACCA	4.96	8.83	7.42	2.87	10.2	4.74	1.83	3.41
GCGACTGGGGCATCAGCAGGCTACCATAACTTAA	0.21	-0.0453	0.15	-0.185	-0.168	-0.0992	0.158	-0.693
CCTACTGGGCCAAAAAGGTCATTGCTGCCGATAA	4.46	4.63	4.02	0.7	4.99	2.99	0.486	2.98
TCTTGTAGATCAATAGAGGTTAAGAAGGTGCGCT	1.27	0.969	0.482	0.518	1.33	2.37	-0.695	0.298
AGTCAATGTTCATCTAGGTAACGTAAGATATGCT	-0.0821	0.125	0.41	0.291	0.0893	0.616	0.345	-0.282
TTACCAAGGTGAAGGTCGTTGTTCCCTCTGTAGA	2.09	1.36	1.24	0.33	1.49	2.4	1.18	1.11
CCAGACAGGTGAAAGGTAAATCAGTCTGGTACGC	0.653	1.04	0.721	-0.121	1.85	0.832	-0.308	0.0909
TCCATTAGTTGAAGGGCAACCGACGAGTCCGTTT	1.47	0.679	0.586	1.9	1.05	0.553	0.351	1.57
CTACGAAGGTGAACAAGGTCGTTGATTACTATTC	2.4	2.2	1.98	1.51	2.21	2.91	1.08	2.46
CGTCCAAGGTCAAGGTCAGTCAAAGAGACTCGAA	5.15	6.95	7.59	4.09	6.7	4.16	3.61	3.55
TCAGCTAGGTCAGTTGGTCAGCTAACGAGCTGCC	2.61	2.79	3.45	0.986	0.749	0.928	-0.339	-0.91
ATACCAAGGTGATCGTGAGGTCGTTAATACTAAC	1.68	1.93	0.856	0.881	1.32	3.3	2.44	3.04
ACTTACGGGACAACGAGGTTATAGCACGCGTATA	1.17	0.768	1.24	0.749	1.03	1.69	0.953	1.94
GCAGACAGGTGAAACGCAGGTAACTCAAGGTGGC	0.0427	0.907	0.318	-0.708	0.523	1.76	-0.397	-0.202
CGTCATAGTTCAAGGTAACGTAACAGAAAGCAGC	2.2	2.96	3.42	2.26	1.99	2.32	1.16	0.917
GCTAGCAGGGCATTTGGGTCACTCAATGACGGGC	1.89	1.32	1.26	0.672	1.16	2.07	0.291	0.573
AGTCAAAGTTCATTTAGGTAACGTAAGATATGCT	3.77	5.03	5.39	4.96	4.35	3.29	1.03	5.45
ACTTACGGGTCAACGAGGGTATAGCACGCGTATA	3.24	5.55	4.88	2.4	5.63	3.42	-0.0304	2.67
AGAATGAGGTTCTTAAGATCAGGGAATTGCGGTC	-0.377	-0.106	-0.186	0.301	-0.00148	0.365	0.000852	-0.0897
CCTAGCAGGTCAGGGTCACTCAAGCATTTCGCTT	4.32	5.02	5.1	1.94	5.24	3.71	1.83	2.32
CAAACTAGGTCAATGTCAAAGTCGGTTTGTGCCA	3.06	3.43	4.16	1.94	2.36	2.56	0.861	1.28
